Assay results as given in PubChem BioAssay AID1159580 (chemical genetic matrix, 2015).
Where “and” joins values, the source holds several entries; their conditions need not be identical. Identical values can stand only once. The whole screen tested about 5,500 compounds, of which about 2,000 (36%) were called active. Another 18% or so got no clear call; they are omitted. Cut-off read from the data, not from the text of the source: active = normalized growth mostly below about 0.91 (no sharp cut-off); inconclusive = no clear call, values can overlap the other calls; inactive = mostly above about 0.92. The list shows a part of the results.

Test: chemical genetic growth profiling, strain panel (AID 1159580);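 note: tested at 20 µM; growth read once vehicle control cultures reached saturation at 30 °C; 1 = growth at the plate median or of vehicle wells; lower values mean less growth of the strain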
Details: S. cerevisiae deletion strains, growth OD

Measured: normalized growth

OC[C@H]1O[C@@H](Oc2ccc(O)cc2)[C@H](O)[C@@H](O)[C@@H]1O
inactive: locus YAL013W, strain DEP1, active compounds read low 1.02 | locus YAL021C, strain ccr4, active compounds read low 0.993 | locus YAL026C, strain drs2, active compounds read low 1.02 | locus YAL030W, strain snc1, active compounds read low 1.01 | locus YBL061C, strain skt5, active compounds read low 1.02 | locus YBR009C, strain hhf1, active compounds read low 1.02 | locus YBR021W, strain FUR4, active compounds read low 0.988 | locus YBR023C, strain chs3, active compounds read low 1.01 | locus YBR171W, strain sec66, active compounds read low 1.01 | locus YBR229C, strain ROT2, active compounds read low 1.02 | locus YBR231C, strain swc5, active compounds read low 1 | locus YBR279W, strain paf1, active compounds read low 1.01 | locus YCL011C, strain gbp2, active compounds read low 1.01 | locus YCL016C, strain dcc1, active compounds read low 0.992 | locus YCL029C, strain bik1, active compounds read low 1.04 | locus YCL069W, strain vba3, active compounds read low 1.01 | locus YCR088W, strain abp1, active compounds read low 1.02 | locus YDL005C, strain med2, active compounds read low 1.01 | locus YDL035C, strain GPR1, active compounds read low 1 | locus YDL040C, strain nat1, active compounds read low 1 | locus YDL074C, strain BRE1, active compounds read low 1.03 | locus YDL101C, strain DUN1, active compounds read low 1.02 | locus YDL134C, strain PPH21, active compounds read low 1.02 | locus YDL185W, strain tfp1, active compounds read low 1.02 | locus YDL192W, strain arf1, active compounds read low 1.03 | locus YDR001C, strain nth1, active compounds read low 1 | locus YDR069C, strain doa4, active compounds read low 1.01 | locus YDR101C, strain arx1, active compounds read low 1.01 | locus YDR137W, strain rgp1, active compounds read low 1.02 | locus YDR159W, strain sac3, active compounds read low 1.05 | locus YDR162C, strain NBP2, active compounds read low 1.03 | locus YDR195W, strain ref2 1 | locus YDR297W, strain sur2, active compounds read low 1 | locus YDR318W, strain mcm21, active compounds read low 1.02 | locus YDR334W, strain swr1, active compounds read low 1 | locus YDR335W, strain msn5, active compounds read low 1.02 | locus YDR388W, active compounds read low 1.01 | locus YDR392W, strain spt3, active compounds read low 1.02 | locus YDR502C, strain sam2, active compounds read low 1.01 | locus YEL003W, strain gim4, active compounds read low 1.01 | locus YEL037C, strain rad23, active compounds read low 0.999 | locus YEL061C, strain CIN8 (second series), active compounds read low 1.01 | locus YEL061C, strain CIN8, active compounds read low 1.01 | locus YER015W, strain faa2, active compounds read low 1.01 | locus YER016W, strain bim1, active compounds read low 1.01 | locus YER110C, active compounds read low 1.03 | locus YER111C, strain swi4, active compounds read low 1.01 | locus YER155C, strain BEM2 (second series), active compounds read low 1.03 | locus YER155C, strain BEM2, active compounds read low 0.999 | locus YER167W, strain BCK2, active compounds read low 1.01 | locus YFR010W, strain ubp6, active compounds read low 1.01 | locus YGL078C, strain dbp3, active compounds read low 1.03 | locus YGL086W, strain mad1, active compounds read low 1.01 | locus YGL167C, strain pmr1, active compounds read low 1.02 | locus YGL173C, strain kem1, active compounds read low 1.02 | locus YGL227W, strain vid30, active compounds read low 1.01 | locus YGL240W, strain doc1, active compounds read low 1.02 | locus YGL248W, strain PDE1, active compounds read low 1.01 | locus YGL253W, strain hxk2, active compounds read low 1.03 | locus YGR078C, strain PAC10, active compounds read low 1.03 | locus YGR135W, strain pre9, active compounds read low 1.03 | locus YGR252W, strain gcn5, active compounds read low 1.02 | locus YHR013C, strain ard1, active compounds read low 1.02 | locus YHR027C, strain rpn1, active compounds read low 1.01 | locus YHR030C, strain SLT2, active compounds read low 1 and 0.962 | locus YHR079C, strain IRE1 (second series), active compounds read low 1.02 | locus YHR079C, strain IRE1, active compounds read low 0.973 | locus YHR094C, strain hxt1, active compounds read low 1.02 | locus YHR129C, strain ARP1, active compounds read low 1.01 | locus YHR142W, strain chs7, active compounds read low 1.01 | locus YHR200W, strain rpn10, active compounds read low 1.02 | locus YIL066C, strain RNR3, active compounds read low 1.01 | locus YIL073C, strain SPO22, active compounds read low 1.08 | locus YIL125W, strain kgd1, active compounds read low 1.02 | locus YIR030C, strain dcg1, active compounds read low 1.01 | locus YJL092W, strain hpr5, active compounds read low 1.01 | locus YJL095W, strain BCK1 (second series), active compounds read low 1 | locus YJL095W, strain BCK1, active compounds read low 1.04 and 0.973 | locus YJL115W, strain asf1, active compounds read low 1 | locus YJL129C, strain trk1, active compounds read low 1.03 | locus YJL134W, strain LCB3, active compounds read low 1 | locus YJL154C, strain vps35, active compounds read low 1.01 | locus YJL164C, strain tpk1, active compounds read low 1.01 | locus YJL166W, strain qcr8, active compounds read low 1.02 | locus YJL168C, strain set2, active compounds read low 1.02 | locus YJL187C, strain SWE1 (second series), active compounds read low 1.03 | locus YJL187C, strain SWE1, active compounds read low 1.02 | locus YJR066W, strain TOR1, active compounds read low 0.959 | locus YKL009W, strain mrt4, active compounds read low 1.02 | locus YKL068W, active compounds read low 1.01 | locus YKL085W, strain MDH1 (second series), active compounds read low 1.01 | locus YKL085W, strain MDH1, active compounds read low 1.01 | locus YKL160W, strain elf1, active compounds read low 1 | locus YKR001C, strain vps1, active compounds read low 1.03 | locus YKR026C, strain gcn3, active compounds read low 1.01 | locus YKR091W, strain srl3, active compounds read low 1 | locus YLL001W, strain dnm1, active compounds read low 1.01 | locus YLL026W, active compounds read low 1.01 | locus YLL041C, strain sdh2, active compounds read low 1.03 | locus YLR027C, strain aat2, active compounds read low 1.01 | locus YLR039C, strain RIC1, active compounds read low 1.06 | locus YLR058C, strain SHM2, active compounds read low 1.04 | locus YLR102C, strain apc9, active compounds read low 1.02 | locus YLR113W, strain HOG1, active compounds read low 0.944 | locus YLR221C, strain rsa3, active compounds read low 1.01 | locus YLR258W, strain gsy2, active compounds read low 1.01 | locus YLR262C, strain YPT6 (second series), active compounds read low 1.03 | locus YLR268W, strain sec22, active compounds read low 1.03 | locus YLR320W, strain mms22, active compounds read low 1.03 | locus YLR330W, strain CHS5, active compounds read low 1.01 | locus YLR342W, strain FKS1, active compounds read low 1.01 | locus YLR357W, strain rsc2, active compounds read low 1.03 | locus YLR370C, strain arc18, active compounds read low 1.01 | locus YLR371W, strain rom2, active compounds read low 1.01 | locus YLR384C, strain iki3, active compounds read low 1.03 | locus YLR418C, strain cdc73, active compounds read low 1.06 | locus YML016C, strain PPZ1, active compounds read low 1 | locus YML032C, strain rad52, active compounds read low 1.03 | locus YML120C, strain ndi1, active compounds read low 1.01 | locus YML124C, strain tub3, active compounds read low 1.02 | locus YMR058W, strain fet3, active compounds read low 1.01 | locus YMR078C, strain ctf18, active compounds read low 1.04 | locus YMR125W, strain sto1, active compounds read low 1.03 | locus YMR129W, active compounds read low 1.01 | locus YMR205C, strain PFK2, active compounds read low 1 | locus YMR223W, strain ubp8, active compounds read low 1.02 | locus YMR231W, strain pep5, active compounds read low 1.01 | locus YMR307W, strain GAS1, active compounds read low 0.945 | locus YNL067W, strain RPL9B, active compounds read low 1.02 | locus YNL071W, strain lat1, active compounds read low 1.01 | locus YNL183C, strain NPR1, active compounds read low 0.963 | locus YNL209W, strain ssb2, active compounds read low 1.02 | locus YNL233W, strain BNI4, active compounds read low 1.02 | locus YNL248C, strain rpa49, active compounds read low 1.03 | locus YNL250W, strain rad50, active compounds read low 1.05 | locus YNL271C, strain bni1, active compounds read low 1.02 | locus YNL298W, strain CLA4, active compounds read low 1.02 | locus YNL307C, strain MCK1, active compounds read low 1.02 | locus YNL322C, strain KRE1 (second series), active compounds read low 1 | locus YNR049C, strain mso1, active compounds read low 1.02 | locus YNR052C, strain pop2, active compounds read low 1.03 | locus YOL006C, strain TOP1, active compounds read low 1.06 | locus YOL012C, strain htz1 0.901 | locus YOL147C, strain pex11, active compounds read low 1.01 | locus YOR001W, strain rrp6, active compounds read low 1.01 | locus YOR061W, strain CKA2, active compounds read low 1.02 | locus YOR069W, strain VPS5, active compounds read low 1.01 | locus YOR070C, strain gyp1, active compounds read low 1.01 | locus YOR080W, strain dia2, active compounds read low 1 | locus YOR083W, strain WHI5, active compounds read low 0.992 | locus YOR106W, strain vam3, active compounds read low 0.992 | locus YOR136W, strain idh2, active compounds read low 1.03 | locus YOR144C, strain elg1, active compounds read low 1.02 | locus YOR184W, strain ser1, active compounds read low 1.05 | locus YOR231W, strain MKK1, active compounds read low 0.958 | locus YOR265W, strain rbl2, active compounds read low 0.991 | locus YOR270C, strain vph1, active compounds read low 1.05 | locus YOR290C, strain snf2, active compounds read low 0.993 | locus YOR316C, strain cot1, active compounds read low 1.02 | locus YPL051W, strain arl3, active compounds read low 0.989 | locus YPL055C, strain LGE1, active compounds read low 1.04 | locus YPL078C, strain atp4, active compounds read low 1.01 | locus YPL106C, strain sse1, active compounds read low 0.995 | locus YPL240C, strain hsp82, active compounds read low 1.01 | locus YPL241C, strain CIN2, active compounds read low 1.01 | locus YPL256C, strain CLN2, active compounds read low 0.977 | locus YPR119W, strain clb2, active compounds read low 1.03 | locus YPR141C, strain kar3, active compounds read low 1.02 | locus YPR163C, strain tif3, active compounds read low 1.03 | locus YPR167C, strain met16, active compounds read low 1.03 | strain wtn01, active compounds read low 1.02
